A selection: hits, their analogues and other compounds. The true share with any hit is near 6.6%.
FBA Mtb inh: inhibitors of M. tuberculosis fructose-bisphosphate aldolase. AID 588726. actives 2.3% (n = 360,000). inhibition, % at 1 µM. purified M. tuberculosis FBA, fluorescence read-out; in the data active = inhibition above about 27%;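 note: 0% = vehicle and 100% = reference inhibitor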
Anthrax LF prot: inhibitors of Bacillus anthracis lethal factor protease | multiplex microsphere protease cleavage assay, LF | inhibition, % at 10 µM | AID 588501 | actives 0.12% (n = 360,000); note: plate controls were buffer without enzyme for full effect and enzyme alone for no effect
Target sequence (P15917 whole entry, looked up): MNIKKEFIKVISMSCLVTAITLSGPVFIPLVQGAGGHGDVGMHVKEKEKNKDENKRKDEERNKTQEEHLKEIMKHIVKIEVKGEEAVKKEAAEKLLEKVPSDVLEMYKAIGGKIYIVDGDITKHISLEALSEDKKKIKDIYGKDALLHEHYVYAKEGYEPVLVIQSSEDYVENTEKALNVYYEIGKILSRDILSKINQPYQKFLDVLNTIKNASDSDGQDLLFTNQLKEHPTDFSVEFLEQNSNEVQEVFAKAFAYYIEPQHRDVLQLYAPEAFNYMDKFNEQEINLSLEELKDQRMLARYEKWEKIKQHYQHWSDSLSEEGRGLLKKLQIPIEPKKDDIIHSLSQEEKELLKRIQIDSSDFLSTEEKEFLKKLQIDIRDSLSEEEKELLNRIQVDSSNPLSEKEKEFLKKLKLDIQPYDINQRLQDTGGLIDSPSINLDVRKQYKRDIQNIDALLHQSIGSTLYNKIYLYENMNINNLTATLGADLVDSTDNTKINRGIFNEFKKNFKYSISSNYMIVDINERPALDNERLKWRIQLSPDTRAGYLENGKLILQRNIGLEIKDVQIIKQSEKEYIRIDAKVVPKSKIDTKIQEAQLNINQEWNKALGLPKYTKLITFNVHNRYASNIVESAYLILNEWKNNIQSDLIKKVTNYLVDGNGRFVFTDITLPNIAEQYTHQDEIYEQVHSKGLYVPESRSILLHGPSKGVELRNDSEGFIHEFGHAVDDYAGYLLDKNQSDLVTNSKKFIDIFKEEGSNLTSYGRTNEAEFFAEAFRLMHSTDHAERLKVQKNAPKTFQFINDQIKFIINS
Bead autofluor: compound fluorescence in toxin protease inhibitor counterscreen; actives 3.1% (n = 360,000); AID 624483; fluorescence intensity (test concentration not listed); compound autofluorescence counterscreen, microsphere flow cytometry; stronger effect = higher value; in the data active = fluorescence intensity above about 16000; inconclusive = no clear call, values can overlap the other calls
BoNT F protease: inhibitors of Botulinum neurotoxin F light chain protease; actives 0.22% (n = 360,000); AID 588497; inhibition, % at 10 µM; Multiplex microsphere protease cleavage assay, flow cytometry; in the data active = inhibition above about 35%, passing the limit was not always enough; inconclusive = no clear call, values can overlap the other calls; note: plate controls were buffer without enzyme for full effect and enzyme alone for no effect
GDH-TPI counter-1: counter-screen for M. tuberculosis FBA inhibitors: GDH-TPI coupled enzymes; GDH-TPI coupled enzyme counterscreen, NADH absorbance; inhibition, % at 4.8 µM; actives 1.2% (n = 360,000); AID 588335; in the data active = inhibition above about 30%;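 note: 0% = DMSO wells and 100% = wells lacking the enzyme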
BoNT-A LC inh2: BoNT A light chain protease inhibition; AID 588499; multiplex microsphere protease substrate cleavage, flow cytometry; actives 0.17% (n = 360,000); inhibition, % at 10 µM; note: plate controls were buffer without enzyme for full effect and enzyme alone for no effect
Mtb FBA inh conf: Mtb FBA inhibition, confirmed; shares compounds with FBA Mtb inh; purified M. tuberculosis FBA, fluorescence read-out; inhibition, % at 1 µM; actives 78% (n = 5,600); in the data active = inhibition above about 27%;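 note: 0% = vehicle wells and 100% = reference inhibitor wells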
GDH-TPI counter-2: GDH-TPI inhibition counter-screen for FBA inhibitors; shares compounds with FBA Mtb inh; GDH-TPI coupled enzyme counterscreen, fluorescence; inhibition, % at 1 µM; actives 81% (n = 5,600); AID 652141; in the data active = inhibition above about 10%
Active calls of the source: *; ? = inconclusive; · = no result shown; + = active, no number. Cut-off read from the data, not from the text of the source, unless noted: active = inhibition above about 30%; inconclusive = no clear call, values can overlap the other calls; inactive = below that.

SMILES | FBA Mtb inh | Anthrax LF prot | Bead autofluor | BoNT F protease | GDH-TPI counter-1 | BoNT-A LC inh2 | Mtb FBA inh conf | GDH-TPI counter-2
CC(C)(C)c1cc(CN(CCO)CCO)c(O)c(C(C)(C)C)c1 | 4.9 | -9.2 | 3624 | -6.9 | 4.3 | -1.5 | · | ·
Cc1ccc(C2=CC(c3ccccc3)n3ncnc3N2)cc1 (centres undefined) | 67.5* | -1.7 | 3844 | 0.0 | 3.1 | 0.5 | 87.9* | 67.4*
N#Cc1c(-c2ccco2)nc(SCc2ccc(F)cc2)[nH]c1=O | -0.8 | -8.9 | 5825 | -0.5 | 16.5 | -0.2 | · | ·
CC(=O)Nc1ccc(S(=O)(=O)C(C#N)c2nc3ccccc3nc2NCCN2CCOCC2)cc1 (centres undefined) | 55.6* | -1.0 | 3133 | 4.8 | 12.9 | 1.9 | 72.8* | 61.7*
COc1ccccc1-c1cc(NC=O)c2ncc(-c3ccc(S(C)(=O)=O)cc3)n2c1 | 103.8* | 4.9 | 3999 | 1.4 | 18.6 | 0.3 | + | +
CCS(=O)(=O)c1ccc2c(c1)NC(=O)C(CCCl)O2 (centres undefined) | 77.6* | -1.8 | 3236 | 3.0 | -3.1 | -0.7 | 140.1* | 112.0*
COc1ccccc1CN1CC(C(=O)NCc2nc3ccccc3n2C)CCC1=O (centres undefined) | -2.0 | -2.9 | 4769 | 2.6 | -1.4 | 3.2 | · | ·
COc1ccc(N(CC(=O)NC2CC3CCC2C3)S(=O)(=O)c2ccc(C)cc2)cc1Cl (centres undefined) | -0.9 | -9.9 | 3547 | 0.2 | -13.8 | -0.1 | · | ·
O=C1C(CSCc2ccccc2)NC(=S)N1c1ccccc1 (centres undefined) | 2.5 | 7.0 | 4424 | -55.7 | -3.1 | -1.7 | · | ·
CCOc1cc(/C=N/NC(=O)c2cc(-c3cccnc3)nc3ccccc23)ccc1O | 107.9* | -1.4 | 3474 | -3.0 | 51.2* | 1.0 | 5.7 | -0.9
CC(OC(=O)c1ccccc1NCCO)C(=O)NC1CCCCC1C (centres undefined) | 95.8* | -2.8 | ? | 3.4 | 4.3 | -2.8 | 1.2 | -3.7
COC1OC(CO)C(O)C(O)C1O (centres undefined) | 33.1* | 5.7 | 5089 | 8.2 | 2.1 | 0.1 | 54.5* | 44.7*
C/C=C(/C)C(=O)O[C@@H]1[C@H](OC(C)=O)c2c(ccc3ccc(=O)oc23)OC1(C)C | 31.6* | -1.5 | 2782 | 1.2 | 31.8* | 0.6 | 114.8* | 87.5*
CC(C)CN(C(=O)COC(=O)c1ccccc1NCc1ccco1)c1c(N)n(Cc2ccccc2)c(=O)[nH]c1=O | 30.5* | · | · | · | -0.7 | · | 152.0* | 122.6*
CC(=O)Cc1nsc(NC(=O)c2cc(-c3ccccc3Cl)oc2C)n1 | 7.7 | -7.2 | 4667 | 1.1 | 15.0 | -0.4 | · | ·
COc1ccc(OC)c(-n2c(C)ccc2-c2ccc(S(C)(=O)=O)cc2)c1 | 91.2* | -3.2 | 2665 | 3.3 | 19.3 | -0.7 | 86.7* | 96.9*
Cc1nn(-c2ccccc2)c2sc(C(=O)NCCN3CCOCC3)cc12 | 33.0* | -3.4 | 4031 | -10.6 | 9.7 | -0.4 | 92.5* | 82.7*
S=c1[nH]nc(-c2c[nH]c3ccccc23)o1 | 50.0* | 3.8 | 3553 | -1.0 | 2.6 | 0.8 | 0.2 | -2.5
Cc1cccc(OC(=O)Nc2ccc(C(=O)O)c(O)c2)c1 | 29.1* | -1.8 | 2779 | 0.8 | 15.9 | 0.2 | + | 179.5*
Brc1ccc(CSc2nnc3ccccn23)cc1 | 4.8 | -7.4 | 4935 | -2.8 | 2.5 | 0.5 | · | ·
COc1ccccc1OCc1nnc(SCC(=O)N2CCCC2)o1 | 0.9 | 2.0 | 3915 | 13.3 | -3.7 | 2.0 | · | ·
CCC(C)NC(=O)c1cc2c(=O)n(CC)c3ccccc3c2s1 (centres undefined) | 47.7* | 19.1 | 4714 | -20.1 | 18.4 | -5.4 | 99.7* | 92.0*
CCOCCCNC(=O)C(NC(=O)c1ccccc1O)c1ccc(C)cc1 (centres undefined) | 41.7* | -9.5 | 3479 | -4.4 | 4.2 | 0.0 | + | 168.7*
CC1(C)Cc2c(C#N)c(NCC3CCCO3)nc(-c3ccco3)c2CO1 (centres undefined) | 29.6* | -5.8 | 3246 | 0.9 | 15.2 | 1.7 | + | +

Source: PubChem (several laboratories)
